Measured values: PubChem BioAssay AID1565 (Sanford-Burnham Center for Chemical Genomics, 2009)
The whole screen tested about 290,000 compounds, of which about 3,200 (1.1%) were called active. The list comes from a sample in which actives are over-represented; it also holds similar structures and randomly drawn compounds. Unmarked numbers belong to inactive results. Rule as the data show it: active = inhibition above about 60%; inactive = the rest.

biological target: Phosphoethanolamine/phosphocholine phosphatase (Homo sapiens) (UniProt Q8TCT1); assay: PubChem AID 1565; conditions: recombinant PHOSPHO1, absorbance phosphatase assay; at 13.3 µM; stronger effect = higher value
Sequence (Q8TCT1 whole entry, looked up): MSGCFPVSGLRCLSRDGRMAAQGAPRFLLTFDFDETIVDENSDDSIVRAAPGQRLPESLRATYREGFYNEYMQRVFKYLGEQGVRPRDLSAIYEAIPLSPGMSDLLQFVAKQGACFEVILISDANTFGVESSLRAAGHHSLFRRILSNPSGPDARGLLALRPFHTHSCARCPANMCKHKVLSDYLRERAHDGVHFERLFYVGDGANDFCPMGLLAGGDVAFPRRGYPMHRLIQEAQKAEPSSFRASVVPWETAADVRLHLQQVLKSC

Row | Compound | inhibition
1 | CCOc1ccccc1Nc1nnc(SCC(=O)Nc2cc(C)on2)s1 | 61.5% (active)
2 | CCOc1ccc(NC(=O)CCC(=O)NNC(=O)NC2CCCCC2)cc1 | -0.6%
3 | COc1ccc2cc(C(=O)C3CCCN(C(=O)c4sc(C)nc4C)C3)ccc2c1 (stereo not drawn) | 22.6%
4 | C/C(=N\Nc1nc(Nc2ccccc2)nc(N2CCOCC2)n1)c1cccs1 | 24.8%
5 | COC(=O)Cc1cnc(NC(=O)CSc2nc(C(C)C)cc(=O)[nH]2)s1 | 26.5%
6 | CCOC(=O)Cc1csc(NC(=O)CSc2nnc(-c3cccnc3)n2Cc2ccco2)n1 | 17.3%
7 | Cc1ccc(OCC(=O)NC(C)c2ccccc2)cc1C (stereo not drawn) | -16.6%
8 | COc1cccc(C(=O)N/N=C(\C)c2cccc(NC(=O)c3ccc(F)cc3)c2)c1OC | 65.8% (active)
9 | CCOC(=O)CNC(=O)CSc1nnc(COc2ccc(Cl)cc2)n1CC | 95.8% (active)
10 | Cc1cc(NC(=O)CSc2nc3cc(Cl)ccc3c(=O)n2Cc2ccco2)no1 | 12.3%
11 | O=Cc1c(NCCc2cccc(F)c2)c2ccccc2[nH]c1=O | 19.2%
12 | Cn1cc(CN2CCCC(CO)C2)c(-c2ccc(Oc3ccccc3)cc2)n1 (stereo not drawn) | 39.5%
13 | Cn1ccnc1SCC(=O)Nc1ccc2c(c1)OCCO2 | 19.8%
14 | Cc1ccc(C(=O)Nc2nnc(C3=COCCO3)o2)cc1C | -32.7%
15 | Cc1nnc(SCC(=O)N2CCN(c3ccccc3)CC2)n1-c1ccccc1 | 68.4% (active)
16 | OC(COc1ccc2ccccc2c1)CN1CCOCC1 (stereo not drawn) | 8%
17 | Cc1c(S(=O)(=O)NC(C)c2ccccc2)c(=O)n(C)c(=O)n1C (stereo not drawn) | -5.4%
18 | COCCNC(=O)NC(=O)COC(=O)C1(c2ccc(Cl)cc2)CC1 | 62.9% (active)
19 | CCN(CC(=O)NCc1cccs1)C(=O)c1cccc(S(=O)(=O)Nc2ccccc2OC)c1 | 60.6% (active)
20 | O=C(CC1SC(=Nc2ccccc2F)N(CCN2CCOCC2)C1=O)Nc1ccc(F)cc1F (stereo not drawn) | 64.7% (active)
21 | CCc1cccc(C)c1NS(=O)(=O)c1cc(Br)cnc1N | 35.5%
22 | Cc1ccc(-n2c(N)c(C(=O)N3CCOCC3)sc2=S)c(C)c1 | 87.8% (active)
23 | O=C(CNC(=O)c1ccc(-c2ccccc2)cc1)OCc1ccc(Cl)cc1 | 9.5%
24 | Cc1c(Cc2ccccc2)c(=O)oc2cc(OCC(N)=O)ccc12 | 61.5% (active)

Row | Compound | inhibition
25 | CCCCCn1c(=O)[nH]c2cc(C(=O)NCCCN3CCCCC3C)ccc2c1=O (stereo not drawn) | 26.1%
26 | Cc1ccc(NC(=O)CCNS(=O)(=O)c2ccc3c(c2)oc(=O)n3C)cc1C | -21.8%
27 | Cc1cccc(NC(=O)c2nnn(-c3cccc(C(F)(F)F)c3)c2N)c1 | 11.4%
28 | CCCCSc1nnc(-c2ccc(C)cc2)o1 | 1.3%
29 | Oc1c(C(c2ccccn2)N2CCOCC2)ccc2cccnc12 (stereo not drawn) | 92.7% (active)
30 | Cc1nc([N+](=O)[O-])nn1C12CC3CC(CC(Br)(C3)C1)C2 | 93% (active)
31 | Cc1nc(SCC(=O)N2CCc3ccccc3C2)c2c(C)c(C)sc2n1 | 9.7%
32 | COc1ccc(-c2nnc(SCC(=O)c3cccs3)o2)c(OC)c1 | 28.9%
33 | COc1ccc(C(=O)CSc2nnc(-c3ccco3)o2)cc1 | 36.7%
34 | C/C(=N\Nc1cccc(C(=O)O)c1)c1ccc2c(c1)Nc1ccccc1S2 | 81.3% (active)
35 | O=C(CSc1nnc(-c2cccs2)n1Cc1ccccc1)N1CCc2ccccc2C1 | 78.3% (active)
36 | COc1cc(-c2n[nH]c(=S)n2Cc2ccccc2)cc(OC)c1OC | -91.1%
37 | Cc1c(Cl)cccc1NC(=O)CCC(=O)N/N=C/c1ccco1 | 32.7%
38 | O=S1(=O)N=C(N(CCO)/N=C/c2ccccc2F)c2ccccc21 | 28.4%
39 | NS(=O)(=O)c1ccc(CCNC(=O)Nc2ccc(Cl)cc2)cc1 | 14.1%
40 | CC(=O)N1c2ccc(S(=O)(=O)N3CCCC(C(=O)NCc4ccc(Cl)cc4)C3)cc2CC1C (stereo not drawn) | 42.6%
41 | Clc1cc(NC2CCCCC2)ncn1 | -10.9%
42 | CN(C(=O)CCN1C(=O)/C(=C/c2ccccc2F)SC1=S)C1CCS(=O)(=O)C1 (stereo not drawn) | 52.6%
43 | COc1ccc(OC)c(C(C)NC(=S)Nc2ccc(S(=O)(=O)Nc3ncccn3)cc2)c1 (stereo not drawn) | 62.4% (active)
44 | COc1cc2[nH]c(=S)n(Cc3ccc(F)cc3)c(=O)c2cc1OC | -42.1%
45 | O=C(N/N=C/c1cccc(OCc2ccccc2)c1)c1ccc(Br)o1 | 41.4%
46 | CC(=O)c1cc(C#N)c(N2CCCCC2)nc1C | 1.5%
47 | C=CCn1c(CSc2nc3ccccc3s2)nnc1SCC(=O)NCc1ccco1 | 89.7% (active)
48 | Cn1c(-c2sccc2OCc2cccc(C(F)(F)F)c2)n[nH]c1=S | 36.7%

Row | Compound | inhibition
49 | COc1cccc(CNC(=O)Cn2c(=O)oc3cc(S(=O)(=O)N4CCCCC4)ccc32)c1 | 22.6%
50 | C/C(=N/NC(=O)c1ccc(NC(=O)c2ccc(F)cc2)cc1)c1ccccc1 | -99%
51 | CCc1ccc(NC(=O)C(=O)NNC(=O)c2cccs2)cc1 | 44.9%
52 | N#Cc1ccc(S(=O)(=O)NCC(=O)OCC(=O)NCCc2ccccc2)cc1 | 28.7%
53 | O=C(CN1CCN(C/C=C/c2ccccc2)CC1)Nc1ccc(F)cc1F | 35.8%
54 | Cc1c2cnn(CC(=O)NCc3ccccn3)c(=O)c2c(C)n1Cc1ccc(Cl)cc1 | -9%
55 | COc1ccc2[nH]c(C(=O)N/N=C/c3cc(OC)c(OC)c(OC)c3)cc2c1 | 9.8%
56 | Nc1ccc(-c2nnc(-c3ccccc3)o2)cc1 | 4.2%
57 | Cc1ccc(NC(=O)CSc2nnc(-c3cnccn3)n2Cc2ccco2)cc1C | -3.2%
58 | COc1ccc(O)c(/C=N/N=C/c2cccc([N+](=O)[O-])c2)c1 | 4.2%
59 | CCCNC(=O)CCn1nc(-c2ccccc2)c2ccccc2c1=O | 19.9%
60 | Cc1ccc(Nc2nc(-c3sc(NC(=O)c4ccccc4)nc3C)cs2)cc1 | 37.9%
61 | O=S(=O)(NC(=S)Nc1ccccc1)c1ccc(F)cc1 | -122%
62 | CC1CCCCC1NC(=O)CSc1nnc(N)s1 (stereo not drawn) | -3.4%
63 | Cc1ccc(NC(=O)COC(=O)C2C3CC4OC(=O)C2C4C3)cc1Cl (stereo not drawn) | 23.2%
64 | c1ccc(Cc2nn3c(Cn4cnc5ccccc54)nnc3s2)cc1 | 45.1%
65 | Cc1ccc(N2C(=O)CC(Sc3ncn[nH]3)C2=O)cc1 (stereo not drawn) | 105% (active)
66 | COc1ccc(CNC(=O)COc2cccnc2[N+](=O)[O-])cc1 | 39.9%
67 | COc1ccc(OCc2n[nH]c(=S)n2N)cc1 | 70.9% (active)
68 | COc1ccc(NC(=O)C2CCC(CNS(=O)(=O)c3csc(C(N)=O)c3)CC2)cc1OC (stereo not drawn) | 48.8%
69 | COc1ccc(C(=O)C2CCCN(C(=O)c3ccc(OC)o3)C2)c(C)c1 (stereo not drawn) | -0.6%
70 | O=C(O)CC1(CC(=O)Nc2cccc(C(F)(F)F)c2)CCCC1 | 24%
71 | Cc1ccc(N(CC(=O)NCC2CCCO2)C(=O)CNS(=O)(=O)c2ccc(Cl)cc2)cc1 (stereo not drawn) | 32.5%
72 | CCCNC(=O)COc1coc(CN2CCN(Cc3ccccc3)CC2)cc1=O | 36%

Row | Compound | inhibition
73 | COC(=O)C1CCCCN1C(=O)c1ccc(OC2CCN(C(C)=O)CC2)c(OC)c1 (stereo not drawn) | 57.6%
74 | COc1ccc(-n2cnnc2SCC(=O)Nc2cccc([N+](=O)[O-])c2)cc1 | -3.1%
75 | O=C(c1cccc(-n2cccc2)c1)N1CCN(S(=O)(=O)c2ccc(F)cc2)CC1 | -102%
76 | C=CCn1c(-c2sc(-c3ccccc3)nc2C)n[nH]c1=S | 27.7%
77 | CCOC(=O)c1c(NC(=O)CSc2nccc(=O)[nH]2)sc(C)c1C | 22.2%
78 | COc1ccc(NS(=O)(=O)c2ccc(NC(=S)NC(=O)CC(C)C)cc2)cc1 | -49.5%
79 | Cc1cccc(N2Cc3ccccc3C2=NC(=O)c2ccc(Cl)nc2)c1 | -3.9%
80 | CS(=O)(=O)c1ccc(-c2nnn(CC(=O)Nc3ccc4c(c3)OCCO4)n2)cc1 | 11%
81 | Cn1c(=O)n(C)c2cc(NS(=O)(=O)c3ccc(F)cc3)ccc21 | 38.9%
82 | COc1ccccc1-c1cnn2c(N3CCOCC3)cc(C)nc12 | 38.1%
83 | CCCCNC(=O)CSc1nc2ccc(NC(=O)CSc3nnc(N)s3)cc2s1 | -25.6%
84 | CCc1ccc(NC2Nc3cc(C)nn3S2)cc1 (stereo not drawn) | -1%
85 | COC(=O)c1ccc(NC(=O)CSc2nnc(-c3ccncc3)n2C)cc1 | -5.5%
86 | O=C(c1cccc([N+](=O)[O-])c1)N1CCN(Cc2ccccc2)CC1 | 18.4%
87 | Cc1cc(NC(=O)CSc2nnc(Nc3ccccc3F)s2)no1 | -3.4%
88 | Clc1c(OCCCn2ccnc2)ccc2ccccc12 | 13.9%
89 | CNC(=O)C1CCN(S(=O)(=O)c2c(C)noc2/C=C/c2cccc(C)c2)CC1 | 34.4%
90 | Clc1cccc(N=C2NN=C(c3ccc4c(c3)OCCO4)CS2)c1 | 78% (active)
91 | Cc1cc2ccccc2n2c(SCC(=O)N3CCN(C(=O)c4ccco4)CC3)nnc12 | 3.7%
92 | Oc1ccccc1/C=N/n1c(-c2cccs2)n[nH]c1=S | 106% (active)
93 | CCOCCCN(C)C1CCN(C(=O)c2oc3ccccc3c2NC(=O)Cc2cccc([N+](=O)[O-])c2)CC1 | 16.9%
